Measured values: the supplement of paper PMC3334620
The full ranking holds about 33,000 sequences; the median of “E-score (-0.5 to 0.5)” is about -0.043, and the highest 2% start at about 0.37. What follows is part of a selection rich in the highest values, with near analogues and random picks from the rest.

biological target: T1, Upc2 (UniProt Q12151); test: PBM E-score (8-mer binding enrichment) (E-score (-0.5 to 0.5)); higher = stronger / more preferred TF binding; conditions: protein concentration: 200 nM; construct: GST-full length
T1 sequence: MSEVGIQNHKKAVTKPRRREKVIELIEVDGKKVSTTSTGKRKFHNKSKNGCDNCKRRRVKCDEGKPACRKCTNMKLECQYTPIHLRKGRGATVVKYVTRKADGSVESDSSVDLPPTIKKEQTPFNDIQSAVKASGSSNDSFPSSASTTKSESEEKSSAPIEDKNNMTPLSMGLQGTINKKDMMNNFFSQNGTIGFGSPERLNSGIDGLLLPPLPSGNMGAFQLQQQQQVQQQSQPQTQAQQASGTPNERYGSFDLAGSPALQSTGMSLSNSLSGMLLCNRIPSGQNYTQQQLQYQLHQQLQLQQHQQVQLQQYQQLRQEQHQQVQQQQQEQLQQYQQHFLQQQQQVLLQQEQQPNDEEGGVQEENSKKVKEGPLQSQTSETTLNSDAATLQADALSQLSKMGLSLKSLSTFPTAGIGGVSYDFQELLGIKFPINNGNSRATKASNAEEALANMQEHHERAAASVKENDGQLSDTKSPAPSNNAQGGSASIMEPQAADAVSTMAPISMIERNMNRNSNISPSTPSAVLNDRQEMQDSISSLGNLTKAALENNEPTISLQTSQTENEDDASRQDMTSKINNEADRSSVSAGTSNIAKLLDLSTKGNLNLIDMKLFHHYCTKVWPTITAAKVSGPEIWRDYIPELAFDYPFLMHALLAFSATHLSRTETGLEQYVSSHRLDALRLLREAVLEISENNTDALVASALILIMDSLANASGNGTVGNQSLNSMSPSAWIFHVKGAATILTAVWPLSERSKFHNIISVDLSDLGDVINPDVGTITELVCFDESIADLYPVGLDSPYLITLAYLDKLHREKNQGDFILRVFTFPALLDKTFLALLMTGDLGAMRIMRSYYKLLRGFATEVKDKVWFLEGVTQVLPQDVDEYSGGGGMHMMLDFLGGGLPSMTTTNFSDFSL
Outline: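 Detection of bound protein used fluorescent anti-GST, with scans normalised by masliner. The proteins were GST-tagged yeast transcription factors applied at about 100-200 nM to universal all-10-mer Agilent arrays made double-stranded by primer extension. Each ungapped eight-base word, pooled with its reverse complement, was scored with an E-score from the Universal PBM Analysis Suite.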

| Sequence | PBM E-score |
| --- | --- |
| GGCGCAAC | 0.00488 |
| GCGTATAC | 0.454 |
| GAAACGGA | 0.199 |
| GGCTATAC | 0.299 |
| GTGAATAA | -0.0516 |
| AACCGTAA | 0.233 |
| ATATCGTG | 0.0382 |
| ACGAACCG | 0.378 |
| GATCGTTA | 0.291 |
| CGTTAACA | 0.274 |
| CAGGTACC | -0.112 |
| GGTACCCA | -0.0644 |
| AGAGATGA | -0.204 |
| CGGGAGGA | -0.157 |
| GCCGTACA | 0.4 |
| GACGTAAA | 0.228 |

| Sequence | PBM E-score |
| --- | --- |
| GCTTCGTA | 0.449 |
| ACGGTATA | 0.274 |
| CACAGATA | -0.136 |
| CGTACACC | 0.382 |
| CCAACGAA | 0.109 |
| ACTCGTGC | 0.0738 |
| GTTGTGAA | 0.00742 |
| CTCTTGCC | -0.16 |
| CCGGTGCA | -0.153 |
| GTTGTCAA | -0.00594 |
| TTCGAGAA | 0.109 |
| ACGTCTTC | 0.0586 |
| CATTAGCG | 0.197 |
| AAAACGAA | 0.283 |
| GATGATAC | 0.0998 |
| AACGTACG | 0.386 |
